Laboratory results from PubChem BioAssay (NCI).
This is part of a sample that, as a whole, favours compounds with a hit. Of some 83,000 tested, about 20% had one in any assay.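 The test compound was applied at a single concentration to cells in 96-well plates for 48 hours, and percent growth was recorded.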 A number with no mark means an inactive call. Activity calls are given as the source filed them. The calls were made as follows: active = growth percent below 10; inactive = the rest.

Legend:
Assay in all cases: NCI-60 one-dose screen, 48 h (100 = growth as untreated, 0 = no growth, -100 = all killed)
HCT-15 colon = details: 10 µM
HT29 colon = details: 10 µM
SNB-75 CNS = details: 10 µM
SNB-19 CNS = details: 10 µM
U251 CNS = details: 10 µM
PC-3 prostate = details: 10 µM
SK-MEL-5 melanoma = details: 10 µM
UACC-62 melanoma = details: 10 µM unless noted
LOX IMVI melanoma = details: 10 µM
SK-MEL-28 melanoma = details: 10 µM
SK-MEL-2 melanoma = details: 10 µM
EKVX NSCLC = details: 10 µM
SN12C renal = details: 10 µM
TK-10 renal = details: 10 µM unless noted
CAKI-1 renal = details: 10 µM
CCRF-CEM leukemia = details: 10 µM
MOLT-4 leukemia = details: 10 µM
ACHN renal = details: 10 µM
A498 renal = details: 10 µM
UO-31 renal = details: 10 µM

Structure (SMILES)	growth (HCT-15 colon)	growth (HT29 colon)	growth (SNB-75 CNS)	growth (SNB-19 CNS)	growth (U251 CNS)	growth (PC-3 prostate)	growth (SK-MEL-5 melanoma)	growth (UACC-62 melanoma)	growth (LOX IMVI melanoma)	growth (SK-MEL-28 melanoma)	growth (SK-MEL-2 melanoma)	growth (EKVX NSCLC)	growth (SN12C renal)	growth (TK-10 renal)	growth (CAKI-1 renal)	growth (CCRF-CEM leukemia)	growth (MOLT-4 leukemia)	growth (ACHN renal)	growth (A498 renal)	growth (UO-31 renal)
COc1cc(/C=N\Nc2ccccc2)ccc1OC(=O)c1ccccc1	24.4%	72.5%	85.4%	108%	81.5%	49.8%	74.7%	24.4%	3.86% (active)	87.6%	64.3%	66.1%	79.4%	96.2%	40.3%	37.4%	38.5%			
CC(=O)Oc1ccc(Br)cc1C(=O)O	102%	107%	101%	95%	105%	92.2%	104%	98.6%	94.6%	124%	99.8%	104%	102%	102%	95.8%	88.7%	101%	99.3%	131%	
O=C(O)COCC(=O)O	103%	105%	81.4%	108%	94.7%	97%	102%	111%	101%	98.3%	107%		102%	124%	97.5%	101%	99.1%	103%	110%	91.4%
CC1CCCCN1C(=S)Nc1ccc(S(=O)(=O)N2CCCCC2)cc1 (stereo not drawn)	99.2%	94%	129%	109%	95.7%	83%	103%	95.6%	105%	98.6%	107%		109%	107%	75.8%	75.9%	104%	99.8%	70.9%	89.4%
CCOC(=O)CCCS(C)(=O)=O	104%	105%	86.2%	100%	105%	87.9%	102%	93.7%	98.8%	104%	90.7%	113%	97.4%	102%	117%	113%	96.5%	104%	96.8%	
CCOC(=O)c1ccc(NC(=S)P(=O)(c2ccccc2)c2ccccc2)cc1	98.5%	111%	101%	106%	99.2%	80.1%	104%	99.4%	84.8%	106%	119%		103%	123%	86.3%	69.8%	52.6%	102%	86.3%	92.9%
CC1(C)/C(=C\CO)C2CCC1C2 (stereo not drawn)	105%	109%	93.2%	106%	105%	95%	102%	97.3%	107%	115%	105%	113%	99.4%	89.7%	102%	92.3%	107%	112%		
CC1(C(N)=O)CCC(C(=O)O)C1(C)C (stereo not drawn)	96.4%	104%	92.4%	99%	98.2%	98.1%	98%	87%	104%	103%	104%		89.1%	97.7%	99%	104%	123%	102%	106%	85.9%
Cc1c(O)cccc1O	116%	106%	99.1%	97.6%	98.7%	96.9%	106%	94.9%	106%	122%	93.5%	106%	88%	104%	61%	100%	90%	107%	125%	
COC(=O)C(O)c1ccccc1 (stereo not drawn)	105%	122%	93%	102%	104%	94.6%	104%	94.1%	107%	103%	103%	119%	97%	106%	114%	98.1%	105%	100%	132%	
COc1ccc(C(O)c2ccccc2)cc1 (stereo not drawn)	100%	105%	96.1%	105%	94.1%	94.7%	99.3%	95.3%	86.2%	105%	112%	101%	104%	101%	100%	106%	94.1%	106%	102%	
CCCCC1(CC)COC(CCC)OC1 (stereo not drawn)	91.7%	103%	99.1%	99.9%	94.7%	82%	103%	96.6%	97.3%	115%	104%	93.1%	97.6%	101%	84.2%	102%	103%	99.2%	127%	
CCC(C)(C)C1CCC(O)CC1 (stereo not drawn)	88.9%	97.5%	100%	100%	107%	99.2%	97.8%	98.2%	91.1%	114%	103%	94.9%	98.7%	98.7%	115%	93.5%	106%	97.7%	97.8%	
CC1(C(=O)O)NC(C(=O)O)Cc2c1[nH]c1ccccc21 (stereo not drawn)	110%	109%	88.8%	108%	102%	87.4%	104%	100%	101%	103%	93.7%		95.8%	108%	96.5%	82.8%	88.8%	102%	91.8%	79.5%
O=C(CCNNC(=O)c1ccncc1)NCc1ccccc1	81.8%	105%	89.4%	98.1%	85.4%	87.4%	89%	88%	86.8%	103%	94.3%	106%	97.1%	133%	109%	5.43% (active)	99%		110%	
CC(=O)Cc1ccc(-c2ccccc2)cc1	103%	111%	98.5%	101%	98.3%	97.1%	98.7%	87.5%	100%	114%	102%		86.3%	101%	104%	102%	117%	108%	89%	84.8%
O=C(O)/C=C/c1ccc2c(c1)CCC2	99.5%	104%	100%	105%	99.3%	103%	105%	103%	102%	104%	110%		95.4%	107%	94.5%	83.5%	97.1%	107%	111%	99.7%
COc1cc2nn(-c3ccccc3N)nc2cc1OC	102%	103%	72.6%	99.9%	91.7%	97.8%	98.4%	103%	94.7%	109%	106%		106%	109%	85.6%	101%	98.9%	109%	82.3%	87.6%
